Experimental data: paper PMC11006913
Substitutions are numbered along the chain they refer to.

How the values were obtained:
Test in all cases: PBM; 200 nM protein, PBS
Settings in all cases: dsDNA, one strand shown
SIX6 [1] = biological target: T1, SIX6 (Homo sapiens, UniProt O95475 114-200, L167I)
T1 sequence: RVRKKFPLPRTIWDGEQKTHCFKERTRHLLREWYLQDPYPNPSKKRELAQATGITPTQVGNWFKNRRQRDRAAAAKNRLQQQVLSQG

SIX6 [2] = biological target: T2, SIX6 (Homo sapiens, UniProt O95475 114-200, L143V)
T2 sequence: T1 sequence with L30V, I54L

SIX6 [3] = biological target: T3, SIX6 (Homo sapiens, UniProt O95475 114-200, H141N)
T3 sequence: T1 sequence with H28N, I54L

SIX6 [4] = biological target: T4, SIX6 (Homo sapiens, UniProt O95475 114-200, T165P)
T4 sequence: T1 sequence with T52P, I54L

SIX6 [5] = biological target: T5, SIX6 (Homo sapiens, UniProt O95475 114-200, L167M)
T5 sequence: T1 sequence with I54M

SIX6 [6] = biological target: T6, SIX6 (Homo sapiens, UniProt O95475 114-200, L143M)
T6 sequence: T1 sequence with L30M, I54L

SIX6 [7] = biological target: T7, SIX6 (Homo sapiens, UniProt O95475 114-200, L143I)
T7 sequence: T1 sequence with L30I, I54L

SIX6 [8] = biological target: T8, SIX6 (Homo sapiens, UniProt O95475 114-200, T165G)
T8 sequence: T1 sequence with T52G, I54L

HOXA2 [9] = biological target: HOXA2 (Homo sapiens, UniProt O43364 129-215, R185T)
Sequence of HOXA2 (Homo sapiens, UniProt O43364 129-215, R185T) (O43364 129-215 R185T): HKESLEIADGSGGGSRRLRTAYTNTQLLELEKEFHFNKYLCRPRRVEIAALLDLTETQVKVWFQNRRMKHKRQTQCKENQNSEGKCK

SIX6 [10] = biological target: T9, SIX6 (Homo sapiens, UniProt O95475 114-200, T139Q)
T9 sequence: T1 sequence with T26Q, I54L

SIX6 [11] = biological target: T10, SIX6 (Homo sapiens, UniProt O95475 114-200, T165A)
T10 sequence: T1 sequence with T52A, I54L

SIX6 [12] = biological target: T11, SIX6 (Homo sapiens, UniProt O95475 114-200, L167V)
T11 sequence: T1 sequence with I54V

SIX6 [13] = biological target: T12, SIX6 (Homo sapiens, UniProt O95475 114-200)
T12 sequence: T1 sequence with I54L

SIX6 [14] = biological target: T13, SIX6 (Homo sapiens, UniProt O95475 114-200, T165I)
T13 sequence: T1 sequence with T52I, I54L

HOXA2 [15] = biological target: HOXA2 (Homo sapiens, UniProt O43364 129-215)
Sequence of HOXA2 (Homo sapiens, UniProt O43364 129-215) (O43364 129-215): as the sequence (O43364 129-215 R185T) above, with T57R counted along it

Sequence	binding signal (SIX6 [1])	binding signal (SIX6 [2])	binding signal (SIX6 [3])	binding signal (SIX6 [4])	binding signal (SIX6 [5])	binding signal (SIX6 [6])	binding signal (SIX6 [7])	binding signal (SIX6 [8])	binding signal (HOXA2 [9])	binding signal (SIX6 [10])	binding signal (SIX6 [11])	binding signal (SIX6 [12])	binding signal (SIX6 [13])	binding signal (SIX6 [14])	binding signal (HOXA2 [15])
AGATATAC	11 upbm affinity estimate (log intensity, higher = more binding, comparable within an allelic series)	10.4 upbm affinity estimate (log intensity, higher = more binding, comparable within an allelic series)	10.8 upbm affinity estimate (log intensity, higher = more binding, comparable within an allelic series)	9.92 upbm affinity estimate (log intensity, higher = more binding, comparable within an allelic series)	10.9 upbm affinity estimate (log intensity, higher = more binding, comparable within an allelic series)	10.9 upbm affinity estimate (log intensity, higher = more binding, comparable within an allelic series)	10.4 upbm affinity estimate (log intensity, higher = more binding, comparable within an allelic series)	11 upbm affinity estimate (log intensity, higher = more binding, comparable within an allelic series)	8.17 upbm affinity estimate (log intensity, higher = more binding, comparable within an allelic series)	10.9 upbm affinity estimate (log intensity, higher = more binding, comparable within an allelic series)	10.8 upbm affinity estimate (log intensity, higher = more binding, comparable within an allelic series)	10.7 upbm affinity estimate (log intensity, higher = more binding, comparable within an allelic series)	10.9 upbm affinity estimate (log intensity, higher = more binding, comparable within an allelic series)	10.8 upbm affinity estimate (log intensity, higher = more binding, comparable within an allelic series)	8.19 upbm affinity estimate (log intensity, higher = more binding, comparable within an allelic series)
CGGGCCCC	8.63 upbm affinity estimate (log intensity, higher = more binding, comparable within an allelic series)	8.6 upbm affinity estimate (log intensity, higher = more binding, comparable within an allelic series)	8.71 upbm affinity estimate (log intensity, higher = more binding, comparable within an allelic series)	8.8 upbm affinity estimate (log intensity, higher = more binding, comparable within an allelic series)	8.68 upbm affinity estimate (log intensity, higher = more binding, comparable within an allelic series)	8.6 upbm affinity estimate (log intensity, higher = more binding, comparable within an allelic series)	8.75 upbm affinity estimate (log intensity, higher = more binding, comparable within an allelic series)	8.71 upbm affinity estimate (log intensity, higher = more binding, comparable within an allelic series)		8.68 upbm affinity estimate (log intensity, higher = more binding, comparable within an allelic series)	8.73 upbm affinity estimate (log intensity, higher = more binding, comparable within an allelic series)	8.59 upbm affinity estimate (log intensity, higher = more binding, comparable within an allelic series)	8.64 upbm affinity estimate (log intensity, higher = more binding, comparable within an allelic series)	8.66 upbm affinity estimate (log intensity, higher = more binding, comparable within an allelic series)	
AGCGCAGG	9.08 upbm affinity estimate (log intensity, higher = more binding, comparable within an allelic series)	8.96 upbm affinity estimate (log intensity, higher = more binding, comparable within an allelic series)	9.05 upbm affinity estimate (log intensity, higher = more binding, comparable within an allelic series)	8.99 upbm affinity estimate (log intensity, higher = more binding, comparable within an allelic series)	9.06 upbm affinity estimate (log intensity, higher = more binding, comparable within an allelic series)	9.04 upbm affinity estimate (log intensity, higher = more binding, comparable within an allelic series)	9.01 upbm affinity estimate (log intensity, higher = more binding, comparable within an allelic series)	9.15 upbm affinity estimate (log intensity, higher = more binding, comparable within an allelic series)		9.1 upbm affinity estimate (log intensity, higher = more binding, comparable within an allelic series)	9.08 upbm affinity estimate (log intensity, higher = more binding, comparable within an allelic series)	9.04 upbm affinity estimate (log intensity, higher = more binding, comparable within an allelic series)	9.02 upbm affinity estimate (log intensity, higher = more binding, comparable within an allelic series)	9.03 upbm affinity estimate (log intensity, higher = more binding, comparable within an allelic series)	
GGGGGCAA	8.96 upbm affinity estimate (log intensity, higher = more binding, comparable within an allelic series)	9.04 upbm affinity estimate (log intensity, higher = more binding, comparable within an allelic series)	8.94 upbm affinity estimate (log intensity, higher = more binding, comparable within an allelic series)	8.98 upbm affinity estimate (log intensity, higher = more binding, comparable within an allelic series)	9.06 upbm affinity estimate (log intensity, higher = more binding, comparable within an allelic series)	8.97 upbm affinity estimate (log intensity, higher = more binding, comparable within an allelic series)	8.96 upbm affinity estimate (log intensity, higher = more binding, comparable within an allelic series)	8.89 upbm affinity estimate (log intensity, higher = more binding, comparable within an allelic series)		8.98 upbm affinity estimate (log intensity, higher = more binding, comparable within an allelic series)	9.04 upbm affinity estimate (log intensity, higher = more binding, comparable within an allelic series)	8.9 upbm affinity estimate (log intensity, higher = more binding, comparable within an allelic series)	8.96 upbm affinity estimate (log intensity, higher = more binding, comparable within an allelic series)	9.01 upbm affinity estimate (log intensity, higher = more binding, comparable within an allelic series)	
CCCGGGAC	8.81 upbm affinity estimate (log intensity, higher = more binding, comparable within an allelic series)	9.03 upbm affinity estimate (log intensity, higher = more binding, comparable within an allelic series)	8.97 upbm affinity estimate (log intensity, higher = more binding, comparable within an allelic series)	8.99 upbm affinity estimate (log intensity, higher = more binding, comparable within an allelic series)	9.01 upbm affinity estimate (log intensity, higher = more binding, comparable within an allelic series)	9.18 upbm affinity estimate (log intensity, higher = more binding, comparable within an allelic series)	9.04 upbm affinity estimate (log intensity, higher = more binding, comparable within an allelic series)	9.17 upbm affinity estimate (log intensity, higher = more binding, comparable within an allelic series)		9.14 upbm affinity estimate (log intensity, higher = more binding, comparable within an allelic series)	9.12 upbm affinity estimate (log intensity, higher = more binding, comparable within an allelic series)	8.96 upbm affinity estimate (log intensity, higher = more binding, comparable within an allelic series)	9.07 upbm affinity estimate (log intensity, higher = more binding, comparable within an allelic series)	9.02 upbm affinity estimate (log intensity, higher = more binding, comparable within an allelic series)	
CAGGCCCG	8.93 upbm affinity estimate (log intensity, higher = more binding, comparable within an allelic series)	8.77 upbm affinity estimate (log intensity, higher = more binding, comparable within an allelic series)	8.88 upbm affinity estimate (log intensity, higher = more binding, comparable within an allelic series)	8.76 upbm affinity estimate (log intensity, higher = more binding, comparable within an allelic series)	8.82 upbm affinity estimate (log intensity, higher = more binding, comparable within an allelic series)	8.79 upbm affinity estimate (log intensity, higher = more binding, comparable within an allelic series)	8.85 upbm affinity estimate (log intensity, higher = more binding, comparable within an allelic series)	8.97 upbm affinity estimate (log intensity, higher = more binding, comparable within an allelic series)		9.09 upbm affinity estimate (log intensity, higher = more binding, comparable within an allelic series)	8.92 upbm affinity estimate (log intensity, higher = more binding, comparable within an allelic series)	8.87 upbm affinity estimate (log intensity, higher = more binding, comparable within an allelic series)	8.81 upbm affinity estimate (log intensity, higher = more binding, comparable within an allelic series)	8.93 upbm affinity estimate (log intensity, higher = more binding, comparable within an allelic series)	
